# Data reported in article PMC7862700, “An all-to-all approach to the identification of sequence-specific readers for epigenetic DNA modifications on cytosine”.
# What was measured:
# Test in all cases: DAPPL (digital affinity profiling via proximity ligation, sequencing); 10 mM Tris-HCl pH 7.5, 50 mM NaCl, 1 mM DTT, 4% glycerol, room temperature, 30 min; GST-TFs on glutathione beads, 16-mer random dsDNA library, 0.1% formaldehyde crosslink after washing; high values mean tight binding
# Details in all cases: protein: recombinant; tags: N-terminal GST; dsDNA, one strand shown
# FLI1 = biological target: T1, FLI1 (Homo sapiens, UniProt Q01543 1-452)
# T1 sequence: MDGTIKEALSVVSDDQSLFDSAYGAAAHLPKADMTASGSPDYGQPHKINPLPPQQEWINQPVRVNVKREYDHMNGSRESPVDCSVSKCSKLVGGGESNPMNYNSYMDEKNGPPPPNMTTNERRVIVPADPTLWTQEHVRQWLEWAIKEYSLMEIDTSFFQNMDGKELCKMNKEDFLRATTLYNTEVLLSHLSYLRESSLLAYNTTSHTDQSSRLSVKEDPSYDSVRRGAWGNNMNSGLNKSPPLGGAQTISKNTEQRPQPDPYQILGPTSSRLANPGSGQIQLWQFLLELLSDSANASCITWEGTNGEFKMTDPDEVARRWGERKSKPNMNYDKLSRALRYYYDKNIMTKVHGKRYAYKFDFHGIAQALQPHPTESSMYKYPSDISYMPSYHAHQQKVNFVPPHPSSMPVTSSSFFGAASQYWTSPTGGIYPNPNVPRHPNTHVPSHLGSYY
# Procedure, shortened: (§1)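 The binding signal reported is, for every hexamer, its read frequency for a factor over its read frequency for the tag-only sample. Reads came from pools of yeast-expressed, GST-fused human transcription factors on glutathione beads, barcoded with DNA and mixed with that sample, which were incubated with 200 nmole of a random double-stranded 16-mer DNA library in Tris/NaCl/DTT/glycerol buffer at room temperature for 30 min. After washing, the pools were crosslinked with 0.1% formaldehyde, proximity-ligated with BsaI/T4 ligase for 1 h at 37 °C, PCR-amplified and sequenced on an Illumina NextSeq500.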
# ELK1 = biological target: T2, ELK1 (Homo sapiens, UniProt P19419 1-428)
# T2 sequence: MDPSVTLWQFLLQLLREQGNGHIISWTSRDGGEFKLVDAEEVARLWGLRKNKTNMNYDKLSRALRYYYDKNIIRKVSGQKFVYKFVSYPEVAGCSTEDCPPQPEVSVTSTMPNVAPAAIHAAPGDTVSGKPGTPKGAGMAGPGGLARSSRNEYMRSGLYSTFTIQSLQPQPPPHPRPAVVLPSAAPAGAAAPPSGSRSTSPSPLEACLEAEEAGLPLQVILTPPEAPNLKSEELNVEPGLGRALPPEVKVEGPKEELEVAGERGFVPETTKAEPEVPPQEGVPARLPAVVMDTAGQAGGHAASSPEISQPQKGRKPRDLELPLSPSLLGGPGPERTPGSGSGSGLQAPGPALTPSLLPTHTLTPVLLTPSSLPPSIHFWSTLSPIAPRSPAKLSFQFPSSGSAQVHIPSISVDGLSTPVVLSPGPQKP
# Procedure, shortened: as §1
# GABPA = biological target: T3, GABPA (Homo sapiens, UniProt Q06546 1-454)
# T3 sequence: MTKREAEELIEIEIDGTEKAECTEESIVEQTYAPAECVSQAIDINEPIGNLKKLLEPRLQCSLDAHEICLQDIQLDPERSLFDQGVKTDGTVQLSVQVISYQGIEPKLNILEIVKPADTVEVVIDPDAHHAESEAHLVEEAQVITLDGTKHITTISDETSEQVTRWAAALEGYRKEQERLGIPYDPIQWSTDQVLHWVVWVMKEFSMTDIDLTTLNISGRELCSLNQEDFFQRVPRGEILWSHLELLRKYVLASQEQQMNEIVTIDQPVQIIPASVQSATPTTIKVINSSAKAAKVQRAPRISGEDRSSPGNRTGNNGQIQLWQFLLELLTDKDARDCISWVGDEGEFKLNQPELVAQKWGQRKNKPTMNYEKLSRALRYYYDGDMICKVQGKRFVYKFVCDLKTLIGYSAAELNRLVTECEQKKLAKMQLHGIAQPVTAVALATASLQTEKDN
# Procedure, shortened: as §1
# ERG = biological target: T4, ERG (Homo sapiens, UniProt P11308 1-479)
# T4 sequence: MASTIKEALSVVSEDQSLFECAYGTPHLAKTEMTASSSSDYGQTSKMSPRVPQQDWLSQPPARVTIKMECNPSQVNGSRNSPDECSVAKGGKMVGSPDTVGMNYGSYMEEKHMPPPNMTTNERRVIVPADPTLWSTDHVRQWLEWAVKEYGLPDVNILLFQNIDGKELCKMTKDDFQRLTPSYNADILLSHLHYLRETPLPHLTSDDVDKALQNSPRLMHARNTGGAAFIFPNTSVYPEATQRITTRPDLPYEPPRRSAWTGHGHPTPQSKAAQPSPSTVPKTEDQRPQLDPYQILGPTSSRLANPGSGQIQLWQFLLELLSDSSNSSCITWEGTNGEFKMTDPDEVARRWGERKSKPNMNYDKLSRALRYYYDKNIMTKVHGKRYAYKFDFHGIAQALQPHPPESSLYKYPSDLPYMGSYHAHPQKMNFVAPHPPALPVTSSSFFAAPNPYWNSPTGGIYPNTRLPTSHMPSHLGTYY
# Procedure, shortened: as §1
# ELF1 = ELF1 (Homo sapiens, UniProt P32519 1-619)
# ELF1, sequence (P32519 whole entry): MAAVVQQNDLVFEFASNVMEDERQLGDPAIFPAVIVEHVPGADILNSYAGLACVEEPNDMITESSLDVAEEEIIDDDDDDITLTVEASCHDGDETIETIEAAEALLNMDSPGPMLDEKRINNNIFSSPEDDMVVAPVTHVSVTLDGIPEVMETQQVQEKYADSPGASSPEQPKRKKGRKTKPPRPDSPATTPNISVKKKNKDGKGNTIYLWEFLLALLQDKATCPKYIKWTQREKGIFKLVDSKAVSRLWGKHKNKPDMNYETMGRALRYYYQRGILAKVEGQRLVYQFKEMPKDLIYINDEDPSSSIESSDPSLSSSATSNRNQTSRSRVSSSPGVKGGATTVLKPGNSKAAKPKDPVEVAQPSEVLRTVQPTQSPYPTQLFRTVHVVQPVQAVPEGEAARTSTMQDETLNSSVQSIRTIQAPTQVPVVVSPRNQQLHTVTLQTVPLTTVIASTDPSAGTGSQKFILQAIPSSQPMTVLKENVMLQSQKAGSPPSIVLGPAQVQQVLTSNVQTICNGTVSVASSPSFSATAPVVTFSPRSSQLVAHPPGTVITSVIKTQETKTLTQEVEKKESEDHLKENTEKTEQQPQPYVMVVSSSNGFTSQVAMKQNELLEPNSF
# Procedure, shortened: as §1
# EHF = biological target: T5, EHF (Homo sapiens, UniProt Q9NZC4 1-300)
# T5 sequence: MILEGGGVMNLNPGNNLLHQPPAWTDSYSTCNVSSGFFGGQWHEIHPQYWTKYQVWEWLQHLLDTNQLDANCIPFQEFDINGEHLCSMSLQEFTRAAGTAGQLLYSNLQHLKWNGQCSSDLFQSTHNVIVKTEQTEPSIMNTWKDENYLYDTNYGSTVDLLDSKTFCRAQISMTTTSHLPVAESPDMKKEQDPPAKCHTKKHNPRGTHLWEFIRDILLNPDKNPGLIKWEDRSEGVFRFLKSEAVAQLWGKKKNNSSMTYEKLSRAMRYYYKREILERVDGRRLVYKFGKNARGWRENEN
# Procedure, shortened: as §1
# SPI1 = SPI1 (Homo sapiens, UniProt P17947 1-270)
# Procedure, shortened: as §1
# SPIB = SPIB (Homo sapiens, UniProt Q01892 1-262)
# SPIB, sequence (Q01892 whole entry): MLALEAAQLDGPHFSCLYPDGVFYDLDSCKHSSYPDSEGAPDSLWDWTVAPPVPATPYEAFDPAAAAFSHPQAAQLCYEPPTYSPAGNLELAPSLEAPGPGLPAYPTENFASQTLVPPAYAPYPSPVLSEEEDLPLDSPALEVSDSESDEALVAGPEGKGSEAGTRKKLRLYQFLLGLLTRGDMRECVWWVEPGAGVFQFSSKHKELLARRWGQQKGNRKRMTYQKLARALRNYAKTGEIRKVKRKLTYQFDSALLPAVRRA
# Procedure, shortened: as §1
# ELK3 = biological target: T6, ELK3 (Homo sapiens, UniProt P41970 1-407)
# T6 sequence: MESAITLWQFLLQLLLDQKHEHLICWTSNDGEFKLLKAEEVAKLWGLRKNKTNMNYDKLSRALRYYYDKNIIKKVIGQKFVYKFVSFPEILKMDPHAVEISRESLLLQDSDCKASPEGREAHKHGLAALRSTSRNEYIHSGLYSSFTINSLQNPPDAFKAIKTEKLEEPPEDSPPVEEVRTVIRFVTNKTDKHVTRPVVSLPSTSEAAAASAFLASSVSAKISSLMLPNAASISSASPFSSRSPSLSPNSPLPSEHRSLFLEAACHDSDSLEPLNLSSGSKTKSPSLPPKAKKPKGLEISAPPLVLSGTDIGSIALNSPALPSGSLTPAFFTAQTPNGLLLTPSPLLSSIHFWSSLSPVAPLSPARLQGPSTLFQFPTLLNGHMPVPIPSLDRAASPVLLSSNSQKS
# Procedure, shortened: as §1
sequence,measurement,setting,value
TGCCAA,binding signal,FLI1,"1.07 fold enrichment (6-mer frequency, TF over GST control)"
same,binding signal,ELK1,"1.11 fold enrichment (6-mer frequency, TF over GST control)"
same,binding signal,GABPA,"1.06 fold enrichment (6-mer frequency, TF over GST control)"
same,binding signal,ERG,"1.06 fold enrichment (6-mer frequency, TF over GST control)"
same,binding signal,ELF1,"1.18 fold enrichment (6-mer frequency, TF over GST control)"
same,binding signal,EHF,"1.09 fold enrichment (6-mer frequency, TF over GST control)"
same,binding signal,SPI1,"1.12 fold enrichment (6-mer frequency, TF over GST control)"
same,binding signal,SPIB,"1.11 fold enrichment (6-mer frequency, TF over GST control)"
same,binding signal,ELK3,"1.05 fold enrichment (6-mer frequency, TF over GST control)"
